Screening results deposited in PubChem by National Center for Advancing Translational Sciences (NCATS).
HCV inh: blocks hepatitis C virus; Huh7.5.1 HCVcc-Cre infection, luciferase reporter, 44 h; Potency, µM (top dose mostly 41.8 µM), actives largely listed as inhibitors; hit rate 3.4% among 340,000; AID 651820
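1,000 cells/well; 4 h culture; + compound; + HCVcc-Cre (~0.5 moi); 44 h; luciferase substrate, RT 15 min; read 15 sec.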
HCMV inh: human cytomegalovirus inhibition; HFF cells, HCMV-luciferase reporter, 72 h; hits give low values; activity change, negative = inhibition, % at 57.5 µM; hit rate 4.5% among 410,000; AID 1259415; in the data active means activity change below about -60%; inconclusive means no clear call, values can overlap the other calls; inactive means above about -39%
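Luciferase read-out from HCMV-luciferase-infected HFFs (MOI 1 PFU/cell) 72 h post infection at 37C; compounds added after 16 h cell attachment; activity normalized between buffer-only basal and Salinomycin (10uM) inhibitor controls.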
FMDV inh: blocks foot and mouth disease virus; FMDV antiviral cell-based qHTS; Potency, µM (series often up to 57.9 µM), actives largely listed as inhibitors; hit rate 1.2% among 410,000; calls by dose curve; tested in HEK293T cells; further: read-out not given here; nearly all actives have a fitted effect of over 45% in size
AmpC inh no detg: AmpC beta-lactamase inhibition without detergent; P00811; AmpC nitrocefin hydrolysis, absorbance 480 nm, 0.0001% Triton; Potency, µM (doses to about 57.1 µM), usual class: inhibitors; hit rate 0.52% among 330,000; further: nearly all actives have a fitted effect of over 20% in size
Target sequence (P00811 whole entry, looked up): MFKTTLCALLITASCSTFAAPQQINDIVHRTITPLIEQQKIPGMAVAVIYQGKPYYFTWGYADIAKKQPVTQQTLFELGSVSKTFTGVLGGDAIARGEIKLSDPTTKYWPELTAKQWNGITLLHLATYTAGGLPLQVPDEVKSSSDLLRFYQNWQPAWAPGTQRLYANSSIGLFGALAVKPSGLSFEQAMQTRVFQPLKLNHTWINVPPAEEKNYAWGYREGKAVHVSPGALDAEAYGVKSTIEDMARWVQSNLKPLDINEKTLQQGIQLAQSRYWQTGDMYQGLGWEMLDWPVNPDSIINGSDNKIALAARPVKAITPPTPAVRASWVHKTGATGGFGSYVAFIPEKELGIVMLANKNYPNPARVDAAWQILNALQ
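AmpC (5.3 nM in the dispensed reagent) in 20 mM phosphate pH 7.0 with 0.01% (detergent screen) or 0.0001% Triton X-100 was preincubated with compounds for 15 min at room temperature. Nitrocefin was then added from an 800 uM solution, and hydrolysis was followed at 480 nm.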
AmpC detergent: inhibitors of E. coli AmpC beta-lactamase with detergent; Potency, µM (doses to about 114 µM), actives largely listed as inhibitors; hit rate 0.041% among 370,000; AmpC hydrolysis of nitrocefin, absorbance 480 nm, 0.01% Triton; AID 485294; further: nearly all actives have a fitted effect of over 25% in size
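AmpC (5.3 nM in the dispensed reagent) in 20 mM phosphate pH 7.0 with 0.01% (detergent screen) or 0.0001% Triton X-100 was preincubated with compounds for 15 min at room temperature. Nitrocefin was then added from an 800 uM solution, and hydrolysis was followed at 480 nm.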
Hits are given with their value; – = inactive; ? = inconclusive; · = no result shown; + = active, no number; [ ] = remark or other dose. The list is not random: actives were taken first. Their share in the collection is about 7.3%. Unless noted, the call rests on the fitted dose curve; in most records, active means well fitted curve in the direction sought with a large enough effect; inconclusive means small, poorly fitted or top-dose-only effect, or another doubt; inactive means no such curve, though single readings can be large; an effect the other way counts as inactive or inconclusive.

SMILES	HCV inh	HCMV inh	FMDV inh	AmpC inh no detg	AmpC detergent
CC(=O)N1CCc2c(sc(NC(=O)c3ccc(S(=O)(=O)N(C)C)cc3)c2C#N)C1	–	–	–	·	·
Cc1ccc(-n2nc(C(=O)Nc3ccc(C)c(F)c3)c3c4ccccc4n(C)c3c2=O)cc1	·	–	–	·	–
COc1cc(NC(=O)c2ccc(Cl)cc2)c2ncccc2c1	?	–	–	–	?
COCCN1CCC(CNCc2cn(-c3cc(C)ccc3C)nc2-c2ccccc2)C1 (centres undefined)	7.94µM	-60.0	–	–	–
CCN(Cc1ccncc1)Cc1nc(CC2CC2)no1	–	-60.1	–	–	–
CCc1nc2sc3c(O)cc(=O)[nH]c3c2cc1C	–	-81	–	–	–
COc1cc(/C=N/NC(=O)COc2ccc(Cl)cc2)ccc1OS(=O)(=O)c1ccc(C)cc1	11µM	–	–	–	–
CCC(=NCCc1c(C)[nH]c2ccc(C)cc12)C1=C(O)CC(c2ccccc2)CC1=O (centres undefined)	?	-76.7	–	–	–
CC1=C(C(=O)OC2CCCC2)C(c2ccc(Cl)cc2)CC(=O)N1 (centres undefined)	·	?	?	·	–
O=C(NC1CCCCC1)Sc1ccc(Cl)cc1	–	–	32µM	–	–
CCCc1nnc(SCC(=O)N2CCOCC2)n1CC1CCCO1 (centres undefined)	–	-68	–	–	–
CCN(CC)S(=O)(=O)c1cc(NC(=O)COC(=O)c2c(C)noc2C)ccc1C	14µM	–	–	–	–
CC(C)c1ccc(NC2CCCN(C(=O)c3ccoc3)C2)cc1 (centres undefined)	?	–	–	–	–
CC(Oc1ccc(Cl)cc1Cl)C(=O)NNC(=O)c1ccncc1 (centres undefined)	–	–	–	–	–
Cc1ccc2c(CNCCc3ccco3)c(C(=O)O)n(Cc3ccc(F)cc3)c2c1	·	-109	–	·	–
COc1ccc(-c2cc(C3CCN(CC(O)C(F)(F)F)CC3)[nH]n2)cc1 (centres undefined)	–	–	–	–	–
O=C(CN1CCCCCC1)Nc1ccc(Br)cc1	·	–	–	–	–
COc1cc(NC(=O)c2c(-c3ccccc3Cl)noc2C)c2ncccc2c1	?	–	–	·	·
COc1ccc(C2=NCN(c3ccc(C)cc3)C(=S)N2)cc1	–	–	–	–	?
CCN1/C(=C/c2ccc3ccccc3[n+]2CC)C=Cc2ccccc21	4.5µM	-104	?	–	–
O=C(Nc1cc(S(=O)(=O)N2CCCCCC2)ccc1OCC(F)(F)F)c1cnccn1	–	–	–	–	–
Cc1ccccc1NC(=O)Nc1ccc2nc(N3CCN(C)CC3)cc(C)c2c1	·	–	–	·	–
CCc1ccc(NC(=O)CN2CCCN(Cc3cccc(Cl)c3)S2(=O)=O)cc1	·	+	–	·	–
Cn1c(=O)c2c(SCc3c(F)cccc3Cl)nc(CC(C)(C)C)nc2n(C)c1=O	–	–	?	3.55µM	–
Cc1ccccc1CNC(=O)Cn1cnc(S(=O)(=O)N2CCCC2)c1	–	–	–	–	–
SMILES	HCV inh	HCMV inh	FMDV inh	AmpC inh no detg	AmpC detergent
Cc1cc(NC(=O)c2cccs2)ncc1NC(=O)C(C)C	–	–	–	–	–
COC(=O)[C@@H]1[C@@H](CO)[C@@H]2Cn3c(ccc(Br)c3=O)[C@@H]2N1CC1CCCC1	·	–	·	·	·
COc1cccc(CN2C(=O)NC(C)(C3CCN(Cc4cccc(O)c4)CC3)C2=O)c1OC (centres undefined)	·	·	–	·	·
COc1ccc(C(CNC(=O)c2ccc(OCc3c(C)noc3C)cc2)N2CCCC2)cc1 (centres undefined)	?	–	–	–	–
CCOc1ccccc1NC(=O)Nc1ccc2nc(N3CCN(C)CC3)cc(C)c2c1	·	-106	–	·	–
O=C(Nc1cn(-c2ccccc2)nc1-c1ccc(F)cc1)c1ccccc1	–	-60.7	–	–	–
Cc1ccc(NC(=O)c2ccc3nccnc3c2)c(C)c1	–	-68	–	–	–
COc1ccc(-c2cc(C(F)(F)F)nc(N3CCOCC3)n2)cc1OC	3.16µM	–	–	–	–
S=C(NCc1ccc2c(c1)OCO2)Nc1ccc2nsnc2c1	?	-66	–	–	–
COc1cc2c(c(OC)c1OC)-c1ccc(NC(=O)c3ccc(F)cc3)c(=O)cc1[C@@H](NC(C)=O)CC2	?	–	?	–	–
